Screening data from PubChem BioAssay.
The list is not random: actives were taken first. Their share in the collection is about 1.4%.
LANA-H2B inh = blockers of LANA interaction with H2A/H2B – biochemical, FP readout, HTS, primary screen. 320,000 tested, 0.6% active. inhibition, % (no concentration beside the values). cell-free LANA-H2A/H2B peptide, fluorescence polarization. Protein LANA1 (Human herpesvirus 8 type P (isolate GK18)), Q9QR71; in the data active = inhibition mostly above about 10%, no sharp cut-off; inactive = mostly below about 6.7%
A3G deaminase = APOBEC3G DNA deaminase inhibitors, primary screen, biochemical, fluorescence, single-stranded DNA substrate, uHTS; recombinant A3G, ssDNA deamination FAM/TAMRA fluorescence; inhibition, % at 20 µM; 330,000 tested, 0.28% active; AID 493012, 2011; DNA dC->dU-editing enzyme APOBEC-3G (Homo sapiens), Q9HC16;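 active = inhibition of at least 40% at 20 µM, with no more than 30% in the related APOBEC3A deaminase screen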;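 also: plate controls were DMSO wells with A3G for no effect and wells lacking A3G enzyme for full effect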
HDAC3 inhib = HDAC3 deacetylase inhibitors, primary screen, biochemical, fluorescence, cell-free homogeneous. inhibition, % at 8.3 µM. 320,000 tested, 0.15% active. AID 2718, 2010. Histone deacetylase 3 (Homo sapiens), O15379. recombinant HDAC3, fluorogenic peptide/trypsin coupled; in the data active = inhibition above about 26%, passing the limit was not always enough; inconclusive = no clear call, values can overlap the other calls
A3A deaminase = APOBEC3A ssDNA deaminase inhibitors, primary screen, selectivity assay for APOBEC3G inhibitor project, biochemical, FAM/TAMRA oligo cleavage fluorescence. DNA dC->dU-editing enzyme APOBEC-3A (Homo sapiens), P31941. 330,000 tested, 0.41% active. AID 493011, 2011. recombinant A3A, FAM/TAMRA ssDNA deamination fluorescence. inhibition, % at 20 µM;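 active = at least 40% inhibition at 20 µM here, with at most 30% in a related deaminase screen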;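 also: plate controls were A3A with DMSO for no effect and wells lacking A3A enzyme for full effect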
* hit, by the source's call; ! = not confirmed by another sample.

How did Cc1ccc(NC(=O)CN2C(=O)NC3(CCCCC3C)C2=O)cc1S(=O)(=O)N1CCCCC1 (stereo not given) do in these assays?
LANA-H2B inh: 55*; A3G deaminase: -4; HDAC3 inhib: 3; A3A deaminase: 1

How did Cc1ccc(NC(=O)CN(C)C(=O)c2cc(-c3ccccc3)nn2-c2ccccc2)cc1 do in these assays?
A3G deaminase: -14; A3A deaminase: -4

Results for CCn1c(O)c(/C=C2\C=NN=C2c2ccccc2)sc1=S ?
LANA-H2B inh: 15*; A3G deaminase: -6; HDAC3 inhib: -1; A3A deaminase: -5

Results for Cc1cc([N+](=O)[O-])cc2c1NC(=O)C2(O)N1CCOCC1 (stereo not given) ?
LANA-H2B inh: 58*; A3G deaminase: -3; HDAC3 inhib: -2; A3A deaminase: 2

How did Cc1ccc(OCCN(C)C(=O)c2cc(COc3ccc(F)cc3F)on2)cc1 do in these assays?
LANA-H2B inh: 173*; A3G deaminase: -4; HDAC3 inhib: 3; A3A deaminase: 0

What do the screens show for `CCN(CC)c1ccc2c(-c3ccc(S(=O)(=O)O)cc3S(=O)(=O)[O-])c3ccc(=[N+](CC)CC)cc-3oc2c1`?
LANA-H2B inh: 150*; A3G deaminase: -261; HDAC3 inhib: 4; A3A deaminase: -136

Results for CC(NC(=O)C1CCN(C(=O)c2ccc(F)cc2)CC1)c1ccc(S(N)(=O)=O)cc1 (stereo not given) ?
LANA-H2B inh: 0; A3G deaminase: -4; HDAC3 inhib: 2; A3A deaminase: -5

Results for COc1ccc2ccccc2c1C1CC(=O)N2CN(C)CSC2=C1C#N (stereo not given) ?
LANA-H2B inh: 1; A3G deaminase: -3; HDAC3 inhib: 10; A3A deaminase: -4

What do the screens show for `COc1ccc(C2C(C(=O)c3cccs3)=C(O)C(=O)N2c2nncs2)cc1` (stereo not given)?
LANA-H2B inh: 30*; A3G deaminase: -5; HDAC3 inhib: 14; A3A deaminase: -5

How did COc1ccc(C(=O)Nc2nnc(S(=O)(=O)Cc3ccccc3)s2)cc1 do in these assays?
LANA-H2B inh: 0; A3G deaminase: -4; HDAC3 inhib: -1; A3A deaminase: -4

How did Brc1ccc(C2=CC(c3cccs3)n3ncnc3N2)cc1 (stereo not given) do in these assays?
LANA-H2B inh: 59*; A3G deaminase: -75; HDAC3 inhib: -1; A3A deaminase: -39

Results for CCN(CC)c1nc2ccccc2[nH]c1=O ?
LANA-H2B inh: 1; A3G deaminase: -2; A3A deaminase: 3

How did COc1cc(CN(C2CC2)S(=O)(=O)c2ccccc2Br)cc(OC)c1 do in these assays?
A3G deaminase: -2; A3A deaminase: 3

What do the screens show for `Cc1noc(C)c1NC(=O)N(C)C[C@H]1Oc2ccc(NS(=O)(=O)c3cn(C)cn3)cc2C(=O)N([C@H](C)CO)C[C@@H]1C`?
LANA-H2B inh: 2; A3G deaminase: -7; HDAC3 inhib: -5; A3A deaminase: -4

What do the screens show for `CC(C)(C)N(Cc1ccccc1)C(=O)COC(=O)c1ccc(S(=O)(=O)N2CCOCC2)cc1`?
LANA-H2B inh: 0; A3G deaminase: 5; HDAC3 inhib: -6; A3A deaminase: -2

How did CC(C)OC(=O)C(C)(C)Oc1ccc(C(=O)c2ccc(Cl)cc2)cc1 do in these assays?
LANA-H2B inh: 35*!; A3G deaminase: -1; HDAC3 inhib: 15; A3A deaminase: -1

How did Cc1cc(C(C)(C)C)cc(C)c1CCNC(=O)c1c(C)noc1C do in these assays?
A3G deaminase: 3; A3A deaminase: 3

What do the screens show for `O=C1c2ccccc2C(=O)N1CCSc1ncn[nH]1`?
LANA-H2B inh: -1; A3G deaminase: -5; HDAC3 inhib: -9; A3A deaminase: -3

How did Cc1cc(C)n2nc(SC(C)C(=O)Nc3ccccc3F)nc2n1 (stereo not given) do in these assays?
LANA-H2B inh: 3; A3G deaminase: -2; HDAC3 inhib: 9; A3A deaminase: 2

What do the screens show for `CCN(CC(=O)Nc1ccc(NC(C)=O)cc1)C(=O)c1ccc2c(c1)OCO2`?
LANA-H2B inh: 22*; A3G deaminase: -3; HDAC3 inhib: -1; A3A deaminase: -2

What do the screens show for `COC(=O)C1=NN(c2cccc(C)c2)C2C(=O)N(c3ccccc3OC)C(=O)C12` (stereo not given)?
LANA-H2B inh: -1; A3G deaminase: -6; HDAC3 inhib: 3; A3A deaminase: -1

Results for Nc1ncnc2c1ncn2[C@@H]1O[C@H](CNCc2ccc(-n3cccn3)cc2)[C@@H](O)[C@H]1O ?
A3G deaminase: 9; HDAC3 inhib: -3; A3A deaminase: 1

How did Nn1c(SCC(=O)NCCc2ccc(F)cc2)nnc1C1CCCCC1 do in these assays?
LANA-H2B inh: -4; A3G deaminase: -8; HDAC3 inhib: -4; A3A deaminase: 3

What do the screens show for `O=C(Nc1ncccc1O)c1ccc(Oc2ccccc2)cc1`?
LANA-H2B inh: 2; A3G deaminase: -6; HDAC3 inhib: 56*; A3A deaminase: -7

How did Cc1cc(C(=O)Nn2c(C)nc3ccccc3c2=O)ccc1[N+](=O)[O-] do in these assays?
LANA-H2B inh: 2; A3G deaminase: -6; HDAC3 inhib: 0; A3A deaminase: -1

Results for Cc1ccc(C(=O)N2CCCC(CCC(=O)N3CCN(c4ccccn4)CC3)C2)cn1 (stereo not given) ?
LANA-H2B inh: 10*; A3G deaminase: -4; HDAC3 inhib: -1; A3A deaminase: -3

How did O=C(OCCN1C(=O)c2cccc3c(N4CCOCC4)ccc(c23)C1=O)c1ccc(Cl)cc1 do in these assays?
LANA-H2B inh: 12*; A3G deaminase: -9; HDAC3 inhib: -10; A3A deaminase: -1

How did CSc1nc(-c2ccco2)nn1C(=O)c1ccco1 do in these assays?
LANA-H2B inh: -5; A3G deaminase: 9; HDAC3 inhib: 72*; A3A deaminase: 2

Results for Cc1nc2nc[nH]n2c(=O)c1CCOC(=O)c1ccccc1F ?
LANA-H2B inh: 10*; A3G deaminase: -8; HDAC3 inhib: 1; A3A deaminase: -6

What do the screens show for `CCOC(=O)c1ncn2c1CN(C)C(=O)c1cc(F)ccc1-2`?
LANA-H2B inh: 29*!; A3G deaminase: 0; HDAC3 inhib: -3; A3A deaminase: -1

How did CC(=O)c1ccc(N2CCN(S(=O)(=O)c3cc4c(cc3C)NC(=O)CO4)CC2)cc1 do in these assays?
A3G deaminase: -1; A3A deaminase: -1

What do the screens show for `CCCS(=O)(=O)N1CCN=C1SCc1cccnc1`?
LANA-H2B inh: 6; A3G deaminase: -1; HDAC3 inhib: -5; A3A deaminase: -2
